# Assay outcomes as filed in PubChem.
# B2AR ag: beta2AR agonists driving receptor internalization, primary screen, cell-based, FAP fluorogen, flow cytometry | 340,000 compounds, 0.43% hits | Beta-2 adrenergic receptor (Homo sapiens), P07550 | Am2.2-beta2AR cells | response, % (no concentration beside the values);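 active means response above a set limit, near 3 SD of response in nonfluorescent compounds, cut at about 42% in these data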
# Bfl-1 A1 inh: caspase 3/7 activation in MEF A1-2A-BIM cells, primary screen, A1 inhibitor project, cell-based, luminescence, HTS | Caspase-Glo 3/7 luminescence, 3 h; percent of clofoctol response, vehicle zero | caspase activation, % (no concentration beside the values) | 330,000 compounds, 0.066% hits;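 active means over half of replicate activation scores above 10%, or exactly half above 10 with the replicate mean above 10; inconclusive means replicate mean below 10 yet half the replicates above 10; inactive means over half of replicates below 10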
# DYRK1A inh: rat Dyrk1A kinase inhibitors, primary screen, biochemical, single point, plate reader; ADP-Glo luminescence, NFATc1 peptide; 310,000 compounds, 0.43% hits; inhibition, % at 12.5 µM; Dual specificity tyrosine-phosphorylation-regulated kinase 1A (Rattus norvegicus), Q63470; AID 504441, 2011; in the data active means inhibition above about 50%;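 further: plate controls were vehicle with enzyme for no effect and no enzyme for full effect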
# dFosB act: activators of delta FosB homodimer, primary screen, biochemical, fluorescence polarization, TAMRA-CDK5 oligo, single point; Protein FosB (Mus musculus), P13346; purified delta FosB; percent of positive-control signal above neutral wells; activation, % at 25 µM; 340,000 compounds, 0.99% hits; AID 493131, 2011;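 active means mean activation above about 17%, with every replicate also reaching it, limit read from the data, passing the limit was not always enough; inconclusive means only one of the two conditions met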
# Target sequence (P13346 whole entry, looked up): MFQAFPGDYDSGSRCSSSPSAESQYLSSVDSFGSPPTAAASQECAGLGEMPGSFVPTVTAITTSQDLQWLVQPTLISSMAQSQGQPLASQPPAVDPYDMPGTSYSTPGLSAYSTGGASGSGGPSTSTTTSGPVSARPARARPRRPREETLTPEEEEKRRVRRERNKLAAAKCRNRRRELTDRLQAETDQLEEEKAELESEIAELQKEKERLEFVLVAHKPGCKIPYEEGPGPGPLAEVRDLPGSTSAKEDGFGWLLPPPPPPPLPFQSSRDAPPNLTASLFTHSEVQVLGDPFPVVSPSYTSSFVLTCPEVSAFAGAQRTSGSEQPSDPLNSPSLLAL
# B2AR ag CP1: beta2AR agonists via receptor internalization, confirmation, cell-based, FAP fluorogen, flow cytometry, single point, cherry pick 1; shares compounds with B2AR ag; Am2.2-beta2AR cells, FAP surface receptor; active compounds read low; percent response (surface receptor), % at 10 µM; 1,100 compounds, 25% hits; AID 540358, 2011;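 active means surface receptor percent response at or below 58%, roughly 3 SD from nonfluorescent compounds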
# B2AR FAP counter: flagged in Am2.2 fluorescence counterscreen for beta-2AR agonists; 1,100 tested, under 10 active; Am2.2 cells, FAP fluorogen flow cytometry; active compounds read low; shares compounds with B2AR ag; AID 588765; calls only at 10 µM;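 active means percent response below a set limit in fluorescence channel 1 and below 50% in channel 8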
# Active calls of the source: *; i = inactive; ? = inconclusive; nt = not tested or not shown; ! = not confirmed by another sample. Sampled rows, rich in hits. Any-hit rate of the full collection: about 1.6%.
SMILES,B2AR ag,Bfl-1 A1 inh,DYRK1A inh,dFosB act,B2AR ag CP1,B2AR FAP counter
O=c1cc(-c2ccc(O)cc2)oc2cc(O)cc(O)c12,-9.2,-6.5,31.7,-27.3,nt,nt
CCn1nc(C)c(CNC(=O)CCc2nnc(Cc3c[nH]c4ccccc34)o2)c1C,-3.9,0.6,-1.1,-2.0,nt,nt
CN(C1CCCCC1)S(=O)(=O)c1ccc2c(c1)CCC(=O)N2,-5.9,nt,-4.3,-8.9,nt,nt
c1cc(CCCc2ccncc2)ccn1,-1.3,1.2,-0.4,-0.4,nt,nt
CCc1noc(C)c1C(=O)OCC(=O)Nc1nc(-c2ccc(F)c(F)c2)cs1,7.2,-0.9,-1.5,-3.4,nt,nt
Cc1ccc(OCc2cc(C(=O)NCc3cnn(-c4cccc(F)c4)c3)no2)cn1,97.4*,0.6,-4.2,-16.2,16.0*,i
OC(C#Cc1ccccn1)c1cccs1 (stereo not drawn),62.7*,0.1,3.6,0.8,117.6,i
CN(C)S(=O)(=O)c1ccc2c(c1)C(CC(=O)O)OC2=O (stereo not drawn),48.7*,-0.2,7.4,-1.5,103.6,i
Cn1c(CNC(=O)CCNC(=O)c2cccc(Br)c2)cc(=O)n(C)c1=O,1.1,-0.8,10.4,-0.9,nt,nt
Brc1cccc(/C=N/Nc2nn[nH]n2)c1,-4.6,1.5,8.1,1.9,nt,nt
CN1CCN(CCc2nc3cc(NC(=O)COc4ccc(Cl)cc4)ccc3n2C)CC1,47.2*,-0.5,-1.0,-2.7,96.8,i
CC(C)(C)C1CCC(C(=O)Nc2ccccc2)CC1 (stereo not drawn),51.2*,-0.5,-1.8,-9.3,63.5,i
CC(C)NC(=O)CC(=O)N/N=C/c1c(F)cccc1Cl,3.5,-0.4,-2.8,0.7,nt,nt
CCCCN(C(=S)SC)C1CCS(=O)(=O)C1 (stereo not drawn),-1.9,0.3,nt,1.5,nt,nt
Cc1cc(NS(=O)(=O)c2ccc(NC(=O)/C=C/c3cccc(Cl)c3)cc2)no1,1.2,-0.5,0.1,-7.7,nt,nt
CC(CCc1ccc(O)cc1)NCCC(c1ccccc1)c1ccccc1 (stereo not drawn),15.8,1.3,-5.0,0.1,68.7,i
CC(O)c1c(OCc2ccccc2)ncnc1OCc1ccccc1 (stereo not drawn),98.2*,2.3,-5.3,-1.6,112.2,i
Cc1ccc(-c2nc3ncccc3o2)cc1NC(=O)c1sc2ccccc2c1Cl,45.5*,-0.4,6.1,-2.2,74.4,i
COc1cccc(-c2ccc(NC(=O)C3CCCN(Cc4ccccn4)C3)cc2)c1 (stereo not drawn),nt,nt,nt,nt,106.4,i
COCCN1C(=O)c2oc3ccccc3c(=O)c2C1c1ccc(OC)c(OC)c1 (stereo not drawn),-2.6,-0.9,5.8,0.1,nt,nt
Cc1ccc(SCc2[nH]nc3c2C2(CCSCC2)C(C#N)=C(N)O3)cc1,6.7,-0.1,4.5,-12.0,nt,nt
O=C(COC(=O)c1ccccc1C(=O)c1ccc(Cl)c([N+](=O)[O-])c1)NC1CC1,42.8*,0.3,2.9,-10.6,68.1,i
CCOC(=O)c1[nH]c(C)c(C(=O)OCC(=O)N2CCc3ccccc32)c1C,-3.9,-1.8,2.7,2.9,nt,nt
COc1ccc(Cn2c(=O)[nH]c3cc(C(=O)NCc4ccc5c(c4)OCO5)ccc3c2=O)cc1,8.3,0.5,-2.6,-3.8,nt,nt
Cc1ccccc1-n1c(SCC(=O)c2c(N)n(C3CC3)c(=O)[nH]c2=O)nnc1N1CCOCC1,-4.2,-0.2,6.7,-7.2,nt,nt
SMILES,B2AR ag,Bfl-1 A1 inh,DYRK1A inh,dFosB act,B2AR ag CP1,B2AR FAP counter
COc1ccc(/C=C2\SC(N)=NC2=O)cc1Br,3.7,0.2,39.2,-22.0,nt,nt
COc1cc(OC)cc(C(=O)Oc2c(CN3CCOCC3)cc(Cl)c3cccnc23)c1,-4.9,0.6,-3.9,-10.7,88.7,i
CCN(C(=O)CCNC(=O)Cn1cnc2ccccc2c1=O)c1ccccc1F,-1.6,-0.1,2.3,0.8,nt,nt
CCN(CC)/C(=N/S(=O)(=O)c1ccc(C)cc1)c1ccccc1,77.7*,0.2,-2.2,-9.1,109.7,i
COc1cc(COC(=O)c2cnc(C)cn2)c(OC)cc1Br,11.3,0.8,6.5,1.2,nt,nt
Cc1cc(C)c2nc(C)cc(N/N=C/c3ccc(O)cc3)c2c1,-1.2,0.7,9.0,-41.2,nt,nt
Cc1nc(SC(C)C(=O)c2c(N)n(C)c(=O)n(C)c2=O)c2c(C)c(C)sc2n1 (stereo not drawn),3.8,0.9,16.8,-21.8,nt,nt
Cc1nnc(SC(C)C(=O)N(C)C2CCCCC2)n1N (stereo not drawn),-1.1,1.1,-2.2,-1.1,nt,nt
O=C(Oc1c(CN2CCOCC2)cc(Cl)c2cccnc12)c1ccccc1F,-9.7,-0.1,nt,-3.9,110.7,i
COc1ccc(NC(=O)c2cc(-c3ccncc3)nc3ccc(Br)cc23)cc1OC,97.0*,0.7,-4.6,6.5,90.1,i
COc1ccc(NC(=O)c2cccc(N3C(=O)C4C5CCC(C5)C4C3=O)c2)cc1 (stereo not drawn),2.8,1.6,-0.1,-4.3,nt,nt
CCOC(=O)Cn1nc(C)n(-c2ccc(C(C)(C)C)cc2)c1=O,51.0*,0.3,-6.0,-0.3,108.6,i
Cc1cccc(Nc2n[nH]c(C)c2[N+](=O)[O-])c1,64.0*,-0.5,-3.2,-1.0,114.3,i
CCCCCCOC(=O)CC1CC(C(C)=O)C1(C)C (stereo not drawn),-2.9,nt,0.0,3.0,nt,nt
Cc1ccc(SCc2[nH]nc3c2C2(C(=O)Nc4ccc([N+](=O)[O-])cc42)C(C#N)=C(N)O3)cc1 (stereo not drawn),84.0*,1.0,7.3,-6.0,112.6,i
CN1/C(=C\C(=O)CSc2nnc(N)s2)C(C)(C)c2ccccc21,-8.7,-1.2,8.5,-0.5,nt,nt
COc1ccccc1C(=O)NC(=O)COC(=O)Cc1ccc(F)cc1,58.5*,0.0,4.3,7.5,114.0,i
CC(=O)c1ccc(-c2ccc(C(=O)NCC3CCCO3)o2)cc1 (stereo not drawn),3.0,0.0,9.8,-22.2,nt,nt
